mHTT-CaM PPI inh – mutant huntingtin-calmodulin interaction inhibitors – biochemical, AlphaScreen, primary screen; P42858; AlphaScreen His-mHTT/GST-CaM binding, luminescence; inhibition, % at 15 µM; 190,000 compounds, 3.6% hits; AID 1671202, 2021;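 also: 0% = both proteins with DMSO and 100% = one protein alone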
Pf apPOL inh – Pf-apPOL inhibitors, biochemical, fluorescence | Plasmodium falciparum apicoplast DNA polymerase (apPOL) | Recombinant Pf-apPOL, molecular beacon fluorescence, 1.5 h | inhibition, % at 10 µM | 210,000 compounds, 0.25% hits
Numbers without * were called inactive; i = inactive; · = not tested or not shown. An excerpt weighted towards active compounds, which were near 3.5% of everything screened. Rule as the data show it: active = inhibition above about 50%; inactive = the rest.

SMILES	mHTT-CaM PPI inh	Pf apPOL inh
Oc1c(C(Nc2cccc(Cl)c2)c2ccccn2)ccc2cccnc12 (centres undefined)	100*	-5
O=C(Nc1c(F)cccc1F)N1CCc2nc(-c3ccc(F)cc3)ncc2C1	2	-7
Cc1c(Cl)cccc1N1CCC(C(=O)N(C)Cc2ccccc2)C1=O (centres undefined)	0	-4
Cc1ccc(C)c(NS(=O)(=O)c2cn(C)c3ncccc23)c1	55*	91*
Cn1cc(-c2nc(C(=O)NCc3ccccc3)cs2)c2cccnc21	46	-1
Cc1cccnc1NC(=O)c1c(O)c2cccc3c2n(c1=O)CCC3	10	-2
Cc1c(OCC(N)=O)ccc2c1OC(=Cc1ccc3c(c1)OCO3)C2=O	29	-15
O=C1OC(c2ccc(Cl)cc2Cl)=N/C1=C\c1ccco1	4	-10
O=S(=O)(Nc1ccc(Nc2ccccc2)c(NS(=O)(=O)c2ccccc2)c1)c1ccccc1	63*	-2
Nc1ccc(-c2ccc(S(=O)(=O)c3cccc(N)c3)cc2N)cc1	69*	4
O=C(Oc1ccc2c(c1)OC(=Cc1cccnc1)C2=O)c1ccc([N+](=O)[O-])cc1	12	7
COc1ccc(C)cc1NCc1ccc([N+](=O)[O-])cc1	86*	-25
O=C1c2ccccc2S(=O)(=O)N1c1c(F)c(F)nc(F)c1F	-3	·
COc1ccc(-c2cc3nc4c(c(=O)n3[nH]2)CCN(C(=O)c2ccc(C)c(F)c2)C4)cc1	32	3
CNC(=O)N1CCCC(c2cccc(C(=O)NCc3ccc(C(F)(F)F)cc3)c2)C1 (centres undefined)	64*	-7
COc1ccc(-c2noc(-c3ccc(NCc4ccccc4C)nc3)n2)cc1	-6	5
CCCCC[C@H](C)N1C[C@H](COCc2ccccc2)Oc2cc(N3CC[C@@H](O)C3)ccc2S1(=O)=O	92*	-19
O=C(c1ccco1)N1CCCn2nc(-c3ccncc3)cc2C1	4	-11
NS(=O)(=O)c1ccc2c(c1)C1C=CCC1C(C(=O)O)N2 (centres undefined)	40	-1
COc1cc(/C=C2\C(=O)NC(=O)N(c3cccc(C)c3)C2=O)cc(OC)c1O	4	-3
CC(=O)Nc1cc(NC(C)=O)c(C)c(C(=O)O)c1	1	-5
Cc1ccc(C(=O)N2CCN(c3ccccc3F)CC2)cc1S(=O)(=O)N1CCCC1	11	-2
CC(=O)C(=CN(C)C)SCc1ccccc1C	·	-4
Cc1ccc2ccc(C(Nc3ccccn3)c3ccccc3C)c(O)c2n1 (centres undefined)	68*	-33
O=C(O)c1cccc2c1NC(c1ccc(Cl)cc1Cl)C1CC=CC21 (centres undefined)	56*	6
SMILES	mHTT-CaM PPI inh	Pf apPOL inh
Cc1nc(N=Cc2ccccc2[N+](=O)[O-])sc1C	8	4
Cc1cccc(NC(=O)N2CCn3cccc3C2C(C)C)c1 (centres undefined)	4	-10
Cc1nnnn1-c1nc(-c2cccs2)cc(C(F)(F)F)n1	-6	-10
COc1cccc(NC(=O)Cn2cc(-c3ccc(F)cc3)oc2=O)c1	-7	2
O=C(Nc1cc(F)ccc1F)C1CCN(c2ncnc3c2nc2n3CCCCC2)CC1	1	-3
Cc1csc2nc(-c3cccc(NC(=O)c4ccccc4[N+](=O)[O-])c3)cn12	8	-5
CCC(=O)N1CCc2sc(S(=O)(=O)NCc3ccccc3C)cc2C1	1	-2
COc1cc(/C=c2\sc3nc4ccccc4n3c2=O)ccc1OCC#N	9	-4
O=C1NC(=Nc2ccccc2)SC1Cc1ccc(Cl)cc1 (centres undefined)	3	4
COCC(=O)Nc1ccc2c(c1)OCCO2	-1	-1
COc1cccc(C2C(C#N)=C(N)N(c3c(F)cccc3F)C3=C2C(=O)CCC3)c1 (centres undefined)	9	1
Cc1ccc(C(=O)CC(=O)c2ccccc2O)cc1	45	-1
O=S(=O)(c1ccc(-c2csc(=Nc3ccccc3)n2CCCO)cc1)N1CCCCC1	51*	0
CCCCC1CCC(C(=O)Nc2c3c(nn2-c2ccc(OC)cc2)CS(=O)(=O)C3)CC1 (centres undefined)	58*	1
COc1ccc(C(Nc2ccccn2)c2ccc3cccnc3c2O)cc1OC (centres undefined)	100*	-4
Cc1cc(C)nc(N=C(N)N2CCc3ccccc3C2)n1	-4	8
COc1ccc(C(=O)N2CCc3c(nc4cc(-c5ccccc5Cl)[nH]n4c3=O)C2)cn1	53*	0
Cc1ccc([N+](=O)[O-])c2c3c([nH]c12)C(=NCCO)CCC3	22	1
O=C(NC(=O)c1ccc(-c2cccs2)s1)Nc1cccnc1	·	12
COCCCNC(=O)c1cnn2c(C)c(Cc3cc(C)ccc3C)c(C)nc12	42	-11
Cc1ccnc(Nc2nc(-c3c(C)nc4ccccn34)cs2)c1	62*	-7
O=C(c1ccc(Cl)cc1)N1CCC(n2c(-c3ccco3)nc3cccnc32)C1 (centres undefined)	77*	-8
COC(=O)c1ccc2c(=O)n(Cc3ccc(F)cc3)c(N3CCCCC3)nc2c1	-56	0
Cc1[nH]nc(-c2n[nH]c(C)c2[N+](=O)[O-])c1[N+](=O)[O-]	-8	·
O=C(c1ccccc1)N1CCN(S(=O)(=O)c2ccccc2)C1	-6	-5
SMILES	mHTT-CaM PPI inh	Pf apPOL inh
CCN(c1ccc(OC)cc1)S(=O)(=O)c1ccc2[nH]c3c(c2c1)CCCCC3	70*	-3
COc1cccc(C2C3CC(C(C)(C)C)CC=C3C(C#N)=C(N)C2(C#N)C#N)c1O (centres undefined)	40	-1
CSC1=N/C(=C/c2ccc(Br)cc2)C(=O)S1	7	6
CN1CCN(Cc2ccc(-c3cccc([N+](=O)[O-])c3)o2)CC1	4	-22
COc1ccc(-n2nc(C(=O)NCc3cccnc3)c3ccccc3c2=O)cc1	-2	-10
CC(C)(C)c1ccc(C(=O)N2CCC(=O)N([C@H](COCc3ccc(Cl)cc3)Cc3ccccc3)CC2)cc1	48	-1
CCOC(=O)c1cccc(NC(=O)N2CC3CCCN3c3ccccc32)c1 (centres undefined)	78*	0
Cc1ccccc1OCC(=O)Nc1ccc2oc(-c3ccncc3)nc2c1	70*	8
O=C(Cn1ccc2c(=O)[nH]ccc21)Nc1cccc(Cl)c1	21	79*
CC1=CC(C)(C)Nc2cc(CN(C)C)c(O)cc21	98*	-2
O=C(c1cccc(OCC2CCCN(C(=O)c3cccc(Cl)c3)C2)c1)N1CCCCC1 (centres undefined)	21	-4
COc1ccccc1N1CCN(CC(O)COc2ccc(Cl)cc2C)CC1 (centres undefined)	75*	21
O=C(CN1CCc2[nH]c3ccc(Cl)cc3c(=O)c2C1)NCc1ccc2c(c1)OCO2	-4	3
COc1ccc(C2Oc3c(OC)cccc3C3CC(c4ccc(C)o4)=NN32)cc1OC (centres undefined)	51*	-22
COc1ccc(Cl)cc1NC(=O)c1cnn2c1NC(c1ccc(C)cc1)CC2C(F)(F)F (centres undefined)	4	-4
